Source: PubChem (National Center for Advancing Translational Sciences (NCATS))
BAZ2B inh: qHTS Assay for Inhibitors of BAZ2B; Bromodomain adjacent to zinc finger domain protein 2B (Homo sapiens), Q9UIF8; AlphaScreen BAZ2B-H3K14Ac peptide displacement; Potency, µM (doses to about 114 µM), for inactives: top-dose activity change, negative = inhibition, actives largely listed as inhibitors; actives 4.4% (n = 360,000); AID 504333, 2011; also: % is scaled to controls: 0 for no effect and ±100 for the full control effect; nearly all actives have a fitted effect of over 60% in size
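AlphaScreen luminescence quantifies BAZ2B engagement of H3K14Ac peptide; the protein and biotinylated peptide are both at 50 nM final, buffer PBS pH 7.4 with 0.01% Tween-20, all steps at room temperature.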
JMJD2A Tudor: qHTS Assay for Inhibitors of JMJD2A-Tudor Domain | Lysine-specific demethylase 4A (Homo sapiens), O75164 | AlphaScreen JMJD2A-Tudor / H3K4me3 peptide binding | Potency, µM (highest dose often 114 µM), for the others: top-dose activity change, negative = inhibition, usual class: inhibitors | actives 4.4% (n = 390,000); also: % is scaled to controls: 0 for no effect and ±100 for the full control effect; nearly all actives have a fitted effect of over 50% in size
G9a block: qHTS Assay for Inhibitors of Histone Lysine Methyltransferase G9a. AID 504332, 2011. Histone-lysine N-methyltransferase EHMT2 (Homo sapiens), Q96KQ7. G9a H3K9 monomethylation, AlphaScreen, 2 h. Potency, µM (series often up to 102 µM), for inactives: at the top dose activity, negative = inhibition, hits mostly inhibitors. actives 8.8% (n = 350,000); also: % is scaled to controls: 0 for no effect and ±100 for the full control effect; nearly all actives have a fitted effect of over 75% in size
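Readings reflect AlphaScreen signal from monomethyl-H3K9 antibody detection. HMT at 20 nM; substrate b-H3K9 500 nM; cofactor SAM 20 uM; 2 h RT reaction; compounds tested as titrations in qHTS with 15 min preincubation.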
Sfp inh: qHTS Assay for Inhibitors of Bacillus subtilis Sfp phosphopantetheinyl transferase (PPTase); 4'-phosphopantetheinyl transferase ffp (Bacillus subtilis), Q9F4F7; Biochemical Sfp PPTase activity, qHTS; Potency, µM, for the others: largest response in the series, negative = inhibition, actives largely listed as inhibitors; actives 3.5% (n = 310,000); AID 1490, 2009;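 also: the enzyme is Sfp with the accession as filed and its product quenches rhodamine fluorescence; 0% = enzyme reaction without inhibitor and -100% = no enzyme wells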
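Reaction rates are the 30-min fluorescence difference (ex 525, em 598 nm) in wells containing 15 nM Sfp, 5 uM rhodamine-CoA and 12.5 uM BHQ-2-YbbR at pH 7.6 with 10 mM MgCl2.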
HP1b binding inh: HTS for Inhibitors of HP1-beta Chromodomain Interactions with Methylated Histone Tails; AID 540317, 2011; Chromobox protein homolog 1 (Homo sapiens), P83916; actives 0.56% (n = 390,000); Potency, µM (top dose mostly 114 µM), for inactives: at the top dose activity change, negative = inhibition, usual class: inhibitors; AlphaScreen HP1-beta / biotin-H3K9me3 peptide binding; also: nearly all actives have a fitted effect of over 70% in size
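Compound inhibition of the preformed complex between 50 nM HP1-beta and 50 nM biotinylated H3K9me3 peptide was read by AlphaScreen. Buffer was PBS pH 7.4 with 0.01% Tween-20. Incubations ran 30 min at room temperature, with 10 ug/mL donor/acceptor beads.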
* marks the source's active call; other numbers are inactive results; [ ] = remark or other dose. The list is not random: actives were taken first. Their share in the collection is about 12%. Calls follow the shape of the dose curve; as a rule, active = well fitted curve in the direction sought with a large enough effect; inconclusive = small, poorly fitted or top-dose-only effect, or another doubt; inactive = no such curve, though single readings can be large; an effect the other way counts as inactive or inconclusive. Potency is read from the fitted curve at half-maximal effect.

What do the screens show for `O=c1c(C(c2ccccc2)c2c(O)nc3n(c2=O)CCS3)c(O)nc2n1CCS2`?
BAZ2B inh: -5%; JMJD2A Tudor: 5%; G9a block: 40µM*; Sfp inh: -3%; HP1b binding inh: 28%

How did CCCn1nnc(NC(=S)NC(=O)c2ccc(-c3ccc(Br)cc3)o2)n1 do in these assays?
BAZ2B inh: -13%; JMJD2A Tudor: -29%; G9a block: inconclusive; Sfp inh: -26%; HP1b binding inh: 17%

Results for O=C(O)CCC1CCCC1 ?
Sfp inh: 22%

Results for Nc1nc(SCc2nnc(SCC(=O)O)n2-c2ccccc2)nc2sc3c(c12)CCCC3 ?
BAZ2B inh: -32%; JMJD2A Tudor: -31%; G9a block: 79µM*; Sfp inh: 12%; HP1b binding inh: 14%

How did Cc1ccsc1CN(C)c1ncnc2ccc(-c3ccc4c(c3)OCO4)cc12 do in these assays?
JMJD2A Tudor: -32%

Results for C(=Nc1ccc(Nc2ccccc2)cc1)c1ccc2ccccc2c1 ?
BAZ2B inh: 35µM*; JMJD2A Tudor: inconclusive; G9a block: 1.6µM*; Sfp inh: 45µM*; HP1b binding inh: inconclusive

What do the screens show for `O=C1SC(c2ccccc2)=C/C1=C\N1CCCCC1`?
BAZ2B inh: 50µM*; JMJD2A Tudor: 50µM*; G9a block: 3%[0.0925 µM]; Sfp inh: inconclusive; HP1b binding inh: inconclusive

What do the screens show for `COc1ccc(-c2nnc3ccc(SCC(=O)NCC4CCCO4)nn23)cc1` (stereo unspecified)?
BAZ2B inh: 9%; JMJD2A Tudor: -12%; G9a block: 9%[59 µM]; Sfp inh: 18%; HP1b binding inh: 28%

How did CCC1CN(C(=O)Nc2cc(Cl)ccc2C(=O)OC)c2ccccc2S1 (stereo unspecified) do in these assays?
BAZ2B inh: -5%; JMJD2A Tudor: -10%; G9a block: -16%[59 µM]; HP1b binding inh: 59%

Results for COc1cccc(/C=C2\SC(=S)N(CCCC(=O)N3CCCCC3)C2=O)c1 ?
BAZ2B inh: 11µM*; JMJD2A Tudor: 40µM*; G9a block: 25µM*; Sfp inh: -16%; HP1b binding inh: inconclusive

Results for COC(=O)C1=C(C(=O)OC)[C@@H]2N(C)c3ccc(OC)cc3[C@@]23C[C@@H](C(=O)OC)N(S(=O)(=O)c2cccs2)C3=N1 ?
Sfp inh: -25%

Results for Brc1ccc(-c2noc(COc3ccc4c(c3)CCC4)n2)o1 ?
BAZ2B inh: 56µM*; JMJD2A Tudor: 199%; G9a block: 22µM*; Sfp inh: -12%; HP1b binding inh: -11%

Results for CCCC(=O)NC(c1ccc(OC)c(OC)c1)c1cc(Cl)c2cccnc2c1O (stereo unspecified) ?
BAZ2B inh: -11%; JMJD2A Tudor: -21%; Sfp inh: inconclusive; HP1b binding inh: 37%

What do the screens show for `O=C(/C=C/c1c(F)cccc1Cl)NCc1ccco1`?
BAZ2B inh: -4%; JMJD2A Tudor: -14%; G9a block: 14%; Sfp inh: -14%; HP1b binding inh: 2%

What do the screens show for `Cc1cc(C(=O)COC(=O)c2ccc3c(c2)OCO3)c(C)n1CC1CCCO1` (stereo unspecified)?
BAZ2B inh: inconclusive; JMJD2A Tudor: -3%; G9a block: 50µM*; Sfp inh: -2%; HP1b binding inh: 44%

What do the screens show for `Nc1c(C(=O)O)sc2nc(-c3ccc(F)cc3)cc(-c3ccccc3)c12`?
BAZ2B inh: -16%; JMJD2A Tudor: -23%; G9a block: inconclusive; Sfp inh: 50µM*; HP1b binding inh: 59%

What do the screens show for `COc1ccc(CNC(=O)c2sc(=S)n(-c3ccccc3)c2N)cc1`?
BAZ2B inh: -11%; JMJD2A Tudor: -22%; Sfp inh: 25µM*; HP1b binding inh: inconclusive

What do the screens show for `O=C(CCl)c1cc2c3c(c1)CC(=O)N3CCC2`?
BAZ2B inh: inconclusive; JMJD2A Tudor: -10%; G9a block: 50µM*; Sfp inh: -1%; HP1b binding inh: 62%

Results for CCOC(=O)/C=C/C(=O)N1CCN(C(=O)/C=C/C(=O)OCC)CC1 ?
BAZ2B inh: -8%; JMJD2A Tudor: -3%; G9a block: 56µM*; Sfp inh: 8%; HP1b binding inh: 42%

What do the screens show for `CN1CCN(C2=Nc3ccccc3Sc3ccc(Cl)cc32)CC1`?
G9a block: -48%[59 µM]; Sfp inh: 1%

What do the screens show for `CCOC(=O)c1ccc(NC(=O)c2cnn3c(=O)c4c(n(CC)c23)CCN(Cc2ccc(OC)cc2)C4)cc1`?
BAZ2B inh: -18%; JMJD2A Tudor: -29%; G9a block: 7%[59 µM]; HP1b binding inh: 5%[57 µM]

Results for O=C(Cn1c(=O)n2nc(-c3cccc(F)c3)nc2c2ccccc21)N1CCN(c2ccc(F)cc2)CC1 ?
BAZ2B inh: 4%; JMJD2A Tudor: -8%; G9a block: -9%[59 µM]; HP1b binding inh: 40%

What do the screens show for `CC(C)(C)c1ccc(-c2nc(SCC(=O)Nc3ccc(Cl)cc3)[nH]c(=O)c2C#N)cc1`?
BAZ2B inh: 79µM*; JMJD2A Tudor: -32%; G9a block: -16%[59 µM]; HP1b binding inh: 24%

Results for Cc1csc(NC(=O)CSc2nc3nc(C)cc(C)n3n2)n1 ?
BAZ2B inh: 2%; JMJD2A Tudor: -4%; G9a block: 11%[12.7 µM]; HP1b binding inh: 27%

How did COc1ccccc1NC(=S)NNC(=S)Nc1ccc(OC(F)F)cc1 do in these assays?
BAZ2B inh: -38%; JMJD2A Tudor: 79µM*; G9a block: 1µM*; Sfp inh: -27%; HP1b binding inh: inconclusive

How did CCN1CCCc2cc(CN(CCN3CCOCC3)C(=S)Nc3ccc(OC)cc3)ccc21 do in these assays?
BAZ2B inh: -29%; JMJD2A Tudor: -20%; G9a block: 2%[59 µM]; Sfp inh: 21%; HP1b binding inh: 24%
